GalR3 antagonist = antagonists of human GalR3 | O60755 | HEK293 GalR3-CNG cAMP membrane potential fluorescence; galR3 body fused to GalR1 C-terminus | inhibition, % at 3 µM | 360,000 compounds, 0.44% hits | AID 651719;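 active = inhibition above the screen-wide average plus 3 SD, cut at about 13% in these data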;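 note: forskolin and galanin both at EC90 stimulate the cells; cAMP rise reported by CNG channel membrane potential dye signal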
NCOA2 inhibitor = inhibits human steroid receptor coactivator 2; Q15596; HEK293 GAL4-SRC2 luciferase reporter, luminescence; inhibition, % at 9 µM; 370,000 compounds, 0.17% hits; AID 651957;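 active = inhibition above the mean inhibition of all tested compounds plus 3 SD, set per campaign, cut at about 52% in these data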
SRC1 inh = human NCOA1 inhibition | AID 588354 | 360,000 compounds, 0.12% hits | inhibition, % at 3.6 µM | HEK293 GAL4-SRC1 luciferase reporter, luminescence | Q15788;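 active = inhibition above the campaign mean plus 3 SD, with each screening campaign given its own cutoff, cut at about 60% in these data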
SRC3 inh = inhibitors of human steroid receptor coactivator 3 (SRC3) | HEK293 GAL4-SRC3 luciferase reporter, luminescence | 360,000 compounds, 0.17% hits | Q9Y6Q9 | inhibition, % at 3.6 µM;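 active = inhibition above a per-campaign cutoff, the mean of all compounds plus 3 SD, cut at about 60% in these data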;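 note: higher means less SRC3-driven luciferase light from the GAL4 reporter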
Target sequence (Q9Y6Q9 whole entry, looked up, the tested form may be a part): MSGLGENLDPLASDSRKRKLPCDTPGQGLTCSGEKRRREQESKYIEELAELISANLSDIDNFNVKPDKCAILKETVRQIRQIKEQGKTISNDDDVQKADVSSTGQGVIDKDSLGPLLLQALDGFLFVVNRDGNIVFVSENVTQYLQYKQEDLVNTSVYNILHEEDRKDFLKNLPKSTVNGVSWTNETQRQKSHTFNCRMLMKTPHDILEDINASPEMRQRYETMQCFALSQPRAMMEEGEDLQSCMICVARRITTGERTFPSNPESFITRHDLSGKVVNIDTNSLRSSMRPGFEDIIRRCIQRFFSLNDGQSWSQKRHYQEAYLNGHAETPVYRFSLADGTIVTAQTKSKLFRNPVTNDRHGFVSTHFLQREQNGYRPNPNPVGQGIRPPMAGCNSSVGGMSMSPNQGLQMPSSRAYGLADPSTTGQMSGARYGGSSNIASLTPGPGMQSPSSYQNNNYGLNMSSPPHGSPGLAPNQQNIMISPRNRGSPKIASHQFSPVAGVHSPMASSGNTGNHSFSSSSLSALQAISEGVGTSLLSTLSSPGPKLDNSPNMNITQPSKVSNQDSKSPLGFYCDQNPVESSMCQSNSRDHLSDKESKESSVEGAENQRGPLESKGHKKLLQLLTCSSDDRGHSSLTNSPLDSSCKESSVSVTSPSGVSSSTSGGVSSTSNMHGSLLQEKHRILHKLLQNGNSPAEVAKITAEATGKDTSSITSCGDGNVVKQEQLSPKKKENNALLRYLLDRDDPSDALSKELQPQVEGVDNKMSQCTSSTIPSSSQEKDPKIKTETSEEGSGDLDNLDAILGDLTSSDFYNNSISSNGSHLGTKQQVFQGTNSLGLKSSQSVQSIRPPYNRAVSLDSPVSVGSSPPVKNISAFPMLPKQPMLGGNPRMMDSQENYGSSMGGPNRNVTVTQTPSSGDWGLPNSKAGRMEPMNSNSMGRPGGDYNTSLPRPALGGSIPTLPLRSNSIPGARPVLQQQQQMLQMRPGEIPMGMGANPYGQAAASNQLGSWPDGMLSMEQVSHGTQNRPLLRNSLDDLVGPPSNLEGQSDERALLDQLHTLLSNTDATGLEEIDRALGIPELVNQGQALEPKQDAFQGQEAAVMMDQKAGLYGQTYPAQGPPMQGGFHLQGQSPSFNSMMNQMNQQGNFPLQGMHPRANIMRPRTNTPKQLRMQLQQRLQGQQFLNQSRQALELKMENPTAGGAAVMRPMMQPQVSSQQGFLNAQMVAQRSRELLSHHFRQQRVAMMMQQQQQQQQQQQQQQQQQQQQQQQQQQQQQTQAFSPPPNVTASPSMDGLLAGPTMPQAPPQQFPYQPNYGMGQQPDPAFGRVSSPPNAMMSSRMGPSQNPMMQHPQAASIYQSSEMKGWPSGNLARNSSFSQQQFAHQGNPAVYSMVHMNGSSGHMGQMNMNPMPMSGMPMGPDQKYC
LRH-1 inv ag = NR5A2 inverse agonism in reporter assay. O00482. HEK293T StAR-luciferase reporter, LRH-1 transfected, 24 h. inhibition, % at 3.6 µM. 360,000 compounds, 0.13% hits;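 active = inhibition above the mean inhibition of all tested compounds plus 3 SD, cut at about 73% in these data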
NR2F2 inh = blocks human COUP-TFII nuclear receptor. 370,000 compounds, 0.7% hits. P24468. inhibition, % at 8.6 µM. HEK293T NGFI-A luciferase reporter, luminescence. AID 686940;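 active = inhibition above a per-plate cutoff, mean inhibition of test wells between control levels plus 3 SD, cut at about 38% in these data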;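 note: cells cotransfected with COUP-TFII expression vector driving the NGFI-A reporter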
VP16 Luc counter = counter-screen for COUP-TFII antagonists: inhibitors of VP16; shares compounds with NR2F2 inh; HEK293 Gal4-VP16 luciferase reporter, luminescence; inhibition, % at 8.5 µM; 2,500 compounds, 25% hits; in the data active = inhibition above about 13%
NR2F2 inh conf = COUP-TFII (NR2F2) inhibition, confirmation assay; HEK293 NGFI-A luciferase reporter, luminescence; shares compounds with NR2F2 inh; AID 687008; inhibition, % at 8.5 µM; 2,500 compounds, 45% hits;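 active = mean inhibition over three repeats above a set limit taken from the earlier primary screen, cut at about 38% in these data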
Hits are given with their value; - = inactive; . = no result shown. The list is not random: actives were taken first. Their share in the collection is about 1.1%.

SMILES | GalR3 antagonist | NCOA2 inhibitor | SRC1 inh | SRC3 inh | LRH-1 inv ag | NR2F2 inh | VP16 Luc counter | NR2F2 inh conf
CCc1ccc(C(=O)Nc2ccc(OC)c(S(=O)(=O)N3CCCCC3)c2)cc1 | - | - | - | - | - | 58 | - | -
COc1cccc(N2CCN(CC(=O)NCc3cccc(OC)c3OC)CC2)c1 | . | - | . | . | . | - | . | .
CSc1ccc(NC(=O)Nc2cccn(Cc3ccccc3F)c2=O)cc1 | - | - | - | - | - | 39 | - | -
COC(=O)[C@]12C[C@H](CC(=O)NCCCN3CCCC3=O)C(=O)N(Cc3cccc4ccccc34)C1=C[C@H](C(C)(C)C)O[C@@H]2C | . | - | . | . | . | - | . | .
COc1ccc2c(c1)c(C(C)=O)c(C)n2-c1ccccc1 | - | - | - | - | - | - | . | .
COc1cccc(-c2csc(N3CCN(C(=O)Nc4ccc(Cl)cc4)CC3)n2)c1 | - | - | - | - | - | - | . | .
CS(=O)(=O)N(CCC#N)Cc1ccc(/C=C2\C(=O)Nc3ccccc32)o1 | - | - | - | - | - | 38 | - | -
Cc1cc(-c2ccc(C)c(S(=O)(=O)NCC3CCN(Cc4cccc(F)c4)CC3)c2)on1 | - | - | - | - | - | - | . | .
Cc1cc(C(=O)CN2C(=O)c3ccccc3S2(=O)=O)c(C)n1C(C)C | - | 58 | - | - | - | 63 | 49 | 63
O[C@H](COc1cccc(C(F)(F)F)c1)CN1CCC(C(O)(c2ccccc2)c2ccccc2)CC1 | . | - | . | . | . | - | . | .
Cc1sc(NC(=O)CCCC(=O)O)c(C(N)=O)c1-c1ccccc1 | - | 75 | - | - | - | 60 | 47 | -
CC1CCCN(c2nc(NCc3ccco3)nc(N)c2[N+](=O)[O-])C1 (configuration not stated) | - | - | - | - | - | 41 | - | -
COc1ccc(C(=O)Nc2ccc(C)c(S(=O)(=O)N3CCCCCC3)c2)cc1 | - | - | - | - | - | 46 | - | -
O=C(COC(=O)Cc1c(F)cccc1Cl)NC(=O)c1ccccc1 | - | - | - | - | - | - | . | .
COc1ccc(C(=O)N/N=C(\C)c2ccccn2)cc1OC | - | - | - | - | - | - | . | .
CC(C)NS(=O)(=O)c1ccc(OCC(=O)N2CCN(c3ccccc3)CC2)cc1 | - | - | - | - | - | - | . | .
Oc1c(C(Nc2cccc(C(F)(F)F)c2)c2cccnc2)ccc2cccnc12 (configuration not stated) | - | - | - | - | - | - | . | .
Cc1cc(C)nc(NC(N)=NCCc2ccccc2)n1 | - | - | - | - | - | 42.5 | - | -
O=S1(=O)CC2c3ccc(F)cc3CN2CN1CCc1ccccc1 (configuration not stated) | . | - | . | . | . | - | . | .
COC(=O)C1CN(Cc2cn(Cc3ccc(C)cc3)nn2)CCS(=O)(=O)N1Cc1ccc(Cl)cc1 (configuration not stated) | . | - | . | . | . | - | . | .
O=[N+]([O-])c1cccc2[nH]c(CNc3nc(N4CCOCC4)nc4c3ncn4-c3ccsc3)nc12 | . | . | . | . | . | 67 | 25 | 41
Cc1nc2sc(C(N)=O)c(N)c2c2c1CCCC2 | - | - | - | - | - | 51 | - | -
CC(Sc1nc2ccccc2c(=O)n1C)C(=O)N(C)C1CCCCC1 (configuration not stated) | - | - | - | - | - | 46 | - | -
O=C(CSc1nnc(-c2ccncc2)n1-c1ccccc1)Nc1cccc2ccccc12 | . | - | . | . | . | - | . | .
Cc1ccc(NC(=O)C2CCN(S(=O)(=O)c3ccc4c(c3)NC(=O)C(C)S4)CC2)cc1Cl (configuration not stated) | - | - | - | - | - | 64 | - | 47
SMILES | GalR3 antagonist | NCOA2 inhibitor | SRC1 inh | SRC3 inh | LRH-1 inv ag | NR2F2 inh | VP16 Luc counter | NR2F2 inh conf
COc1ccc(CNC(=O)c2sc(=O)n(Cc3ccc(S(=O)(=O)N(C)C)cc3)c2C)cc1 | - | - | - | - | - | 44.6 | - | -
COc1ccc(S[C@]2(C(=O)N3CCN(c4ncccn4)CC3)CC(=O)N(c3ccccc3)[C@@H]2c2ccc(OC)cc2)cc1 | . | - | . | . | . | - | . | .
C(=N\Nc1nc2ccccc2s1)/c1ccccn1 | - | 69 | . | . | . | 63 | 70 | 80
O=C(Nc1cccc(Cl)c1)c1ccc(F)c(S(=O)(=O)NCc2cccs2)c1 | - | - | - | - | - | 38 | - | -
CCOC(=O)c1cnc(-n2nc(C)cc2C)nc1NCCc1ccccc1 | - | - | - | - | - | 48 | - | -
Cc1cc(C(F)(F)F)c(C#N)c(SCC(=O)Nc2nc3ccccc3s2)n1 | - | - | - | - | - | 56 | 21 | 57
COc1ccc(CNC(=O)CNC(=O)[C@@H]2Cc3ccccc3CN2)cc1 | - | - | - | - | - | - | . | .
Cc1ccc(C(C)C)c(OCc2ccc(C(=O)N/N=C/c3ccc(O)c(O)c3)cc2)c1 | - | - | - | - | - | 44 | 19 | -
Cc1c(C(=O)N2CCC(C)CC2)oc2ccc3c(c12)C(O)CC1(CCCCC1)O3 (configuration not stated) | - | - | - | - | - | 38 | - | -
CC(Sc1nc2ccccc2c(=O)n1CC1CCCO1)C(=O)N(C)Cc1ccccc1 (configuration not stated) | - | - | - | - | - | - | . | .
CCCOc1ccc(C(=O)Nc2ccc(S(=O)(=O)NC3=NCCCCC3)cc2)cc1 | - | - | - | - | - | 43 | - | -
CCCCN1C(=O)N2Cc3ccccc3C2CS1(=O)=O (configuration not stated) | . | - | . | . | . | - | . | .
O=S1(=O)CC2c3ccccc3CN2CN1Cc1ccccc1 (configuration not stated) | . | - | . | . | . | - | . | .
CC(C)C[C@H](NC(C)(C)C(=O)NC1CCCCC1)C(=O)NCC(c1ccccc1)c1ccccc1 | . | . | . | . | . | - | . | .
CCOc1c(Br)cc(CNc2ccc3c(c2)OCCO3)cc1OC | - | - | - | - | - | - | . | .
O[C@H](COc1cc(F)cc(F)c1)CN1CCC(C(O)(c2ccccc2)c2ccccc2)CC1 | . | - | . | . | . | - | . | .
CC(=O)Nc1cc2nn(-c3ccccc3)nc2cc1Cl | - | - | - | - | - | - | . | .
Cc1ccc(NC(=O)/C=C/c2ccco2)cc1S(=O)(=O)N1CCCCCC1 | - | - | - | - | - | 50 | - | -
Cc1ccccc1NC(=O)c1cccc2c1-c1ccccc1C2=O | . | - | . | . | . | - | . | .
O=C(CSc1nnc(SCc2cccc3ccccc23)s1)Nc1ccc(Oc2ccccc2)cc1 | . | - | . | . | . | - | . | .
COC(=O)[C@]12C[C@H](CC(=O)NCc3cccc(C(F)(F)F)c3)C(=O)N(Cc3cccc4ccccc34)C1=C[C@H](C(C)(C)C)O[C@@H]2C | . | - | . | . | . | - | . | .
c1cncc(CNc2ncnc3ccc(-c4ccoc4)cc23)c1 | - | - | - | - | - | 38.0 | - | -
COc1ccccc1N1CCN(Cc2cc(Br)c(O)c3ncccc23)CC1 | . | - | - | - | 73 | 47 | - | -
CN1C(=O)/C(=C\c2ccccc2F)Sc2ccc(C(=O)NC3CCN(Cc4ccccc4)CC3)cc21 | - | - | - | - | - | 41 | - | -
